Results filed as inconclusive are left out. Where a call stands in place of a potency, no number is given. Activity calls are given as the source filed them. Calls come from the whole dose curve; as a rule, active = well fitted inhibition curve with a large enough effect; inconclusive = small, poorly fitted or top-dose-only effect; inactive = flat fitted curve, though single readings scatter.
Target: Ubiquitin carboxyl-terminal hydrolase 1 (Homo sapiens) (UniProt O94782)
Test: Inhibitors of USP1/UAF1: Pilot qHTS (AID 504865);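 note: rhodamine fluorescence freed from ubiquitin-rhodamine substrate followed over time; top concentration of the series differs between compounds; nearly all actives have a fitted effect of over 35% in size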
Conditions: purified USP1/UAF1, Ub-rhodamine cleavage fluorescence; series mostly up to 114 µM
Procedure, shortened: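 1nM USP1/UAF1 + cpd, 15 min RT; start w/ Ub-Rho 150nM final; kinetic FL 480/540 nm, 6 reads q60 s. Buffer 50mM HEPES pH 7.8, 0.5mM EDTA, 1mM TCEP, 0.01% Tween-20, 0.1 mg/ml BSA.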

Chain of Ubiquitin carboxyl-terminal hydrolase 1 (Homo sapiens) (O94782 whole entry, looked up): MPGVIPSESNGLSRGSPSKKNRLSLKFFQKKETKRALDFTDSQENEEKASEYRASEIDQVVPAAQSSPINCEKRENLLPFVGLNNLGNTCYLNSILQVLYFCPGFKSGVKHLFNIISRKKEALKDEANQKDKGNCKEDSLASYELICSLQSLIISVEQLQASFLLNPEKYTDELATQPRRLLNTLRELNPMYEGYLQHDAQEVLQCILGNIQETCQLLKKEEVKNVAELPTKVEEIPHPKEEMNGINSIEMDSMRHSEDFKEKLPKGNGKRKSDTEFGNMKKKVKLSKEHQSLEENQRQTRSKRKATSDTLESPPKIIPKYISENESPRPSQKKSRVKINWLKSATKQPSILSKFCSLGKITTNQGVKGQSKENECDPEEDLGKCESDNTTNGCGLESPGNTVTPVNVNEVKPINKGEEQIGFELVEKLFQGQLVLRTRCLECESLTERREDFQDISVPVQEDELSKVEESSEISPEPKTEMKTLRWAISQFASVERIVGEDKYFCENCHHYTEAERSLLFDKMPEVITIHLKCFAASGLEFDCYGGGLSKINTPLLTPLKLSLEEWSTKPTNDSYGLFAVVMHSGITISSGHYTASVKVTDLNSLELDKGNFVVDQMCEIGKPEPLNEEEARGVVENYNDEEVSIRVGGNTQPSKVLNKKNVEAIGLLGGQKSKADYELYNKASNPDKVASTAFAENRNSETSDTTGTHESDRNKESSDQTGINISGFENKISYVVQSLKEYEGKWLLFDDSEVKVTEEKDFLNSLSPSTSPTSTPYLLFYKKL

Compound | Potency
COc1ccc2c(c[n+](C)c3c4cc5c(cc4ccc23)OCO5)c1OC | inactive
S=C(NC1CCCCC1)N1CCC(c2cnc[nH]2)CC1 | inactive
C=CCN1CC[C@]23CCCCC2[C@H]1Cc1ccc(O)cc13 (some centres undefined) | inactive
Cc1nccc2c1[nH]c1ccccc12 | inactive
CNCCc1c[nH]c2ccc(O)cc12 | inactive
CC(=O)NCCc1c[nH]c2ccccc12 | inactive
CCCCc1ccc(C(=O)O)nc1 | inactive
CC1=NN=C(c2ccc(N)cc2)c2cc3c(cc2C1)OCO3 | inactive
NC(=NCCC[C@H](N)C(=O)O)N[N+](=O)[O-] | inactive
CC[C@@]1(O)C(=O)OCc2c1cc1n(c2=O)Cc2cc3ccccc3nc2-1 | inactive
NCc1cc(=O)[nH]o1 | inactive
NCCc1c[nH]c2ccc(O)cc12 | inactive
c1ccc(CCCN2CCN(CCOC(c3ccccc3)c3ccccc3)CC2)cc1 | inactive
C[C@@H](N)Cc1cnc[nH]1 | inactive
COC(=O)[C@@H](N)CCCN=C(N)N[N+](=O)[O-] | inactive
CN[C@@H]1C[C@@H](c2ccc(Cl)c(Cl)c2)c2ccccc21 | inactive
Oc1ccc2c3c1O[C@H]1c4[nH]c5c(c4C[C@@]4(O)[C@@H](C2)N(CC2CC2)CC[C@]314)C[C@@]1(O)[C@H]2Cc3ccc(O)c4c3[C@@]1(CCN2CC1CC1)[C@H]5O4 | inactive
C#CCOC(=O)C1=CCCN(C)C1 | inactive
CCCN(CCC)[C@@H]1CCc2ccc(O)cc2C1 | inactive

From PubChem BioAssay (NCATS)
